This passage reports Potency, outcome and activity change, positive = activation results from PubChem BioAssay (Tox21).

Assay [1] can be described thus: qHTS assay to identify small molecule antagonists of the estrogen related receptor (ERR) signaling pathway from Tox21 library - cell viability counter screen (AID 1224834). Also: nearly all actives have a fitted effect of over 30% in size. The method in brief: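 Seeded ERR cells were rested 6 h at 37 C/5% CO2 before compounds, positive and negative controls or DMSO were added. Incubation continued for 17.5 h, and viability was then quantified by CellTiter-Fluor fluorescence.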
(qHTS replaces the single test concentration by a dilution series.)

Assay [2] concerns the target Luciferin 4-monooxygenase (Photinus pyralis) (UniProt P08659). Nature of the assay: qHTS assay to identify small molecule inhibitors of firefly luciferase (AID 1224835). Also: nearly all actives have a fitted effect of over 25% in size. The essentials:
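Biochemical qHTS: compounds run as interplate titrations against purified firefly enzyme, with D-luciferin and ATP each at its KM concentration. Light output recorded by CCD imaging.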

A short description of assay [3]: qHTS assay to identify small molecule agonists of the constitutive androstane receptor (CAR) signaling pathway - cell viability counter screen (AID 1224836). Also: nearly all actives have a fitted effect of over 45% in size. The method in brief: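 Multiplexed viability check: HepG2-CYP2B6-hCAR cells, 15-point compound dosing, 0.75 uM PK11195 final, 23 h at 37 C, CellTiter-Fluor fluorescence.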
A short description of assay [4]: qHTS assay to identify small molecule antagonists of the constitutive androstane receptor (CAR) signaling pathway - cell viability counter screen (AID 1224837). Also: nearly all actives have a fitted effect of over 45% in size. The method in brief:
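To flag cytotoxic false antagonists, HepG2 hCAR/CYP2B6-2.2kb cells were treated 23 hr with 15-concentration compound series and 50 nM CITCO at 37 C/5% CO2; CellTiter-Fluor fluorescence was the measured end point.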

Assay [5] is described as follows: qHTS assay to identify small molecule antagonists of the estrogen related receptor signaling pathway with the pleiotropic PPARgamma coactivator (PGC) from Tox21 10K library - cell viability counter screen (AID 1224840; active = well fitted cell-killing curve with a large enough effect in the repeat runs, not every such curve was filed as active; also: nearly all actives have a fitted effect of over 40% in size). The essentials: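 Seeded PGC/ERR cells (2,000/well, 6 h, 37 C/5% CO2) get compound by pin tool; 17.5 h incubation at 37 C; CellTiter-Fluor added, 30 min, fluorescence measured.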

The target in assay [6] is Thyrotropin receptor (Homo sapiens) (UniProt P16473). Nature of the assay: qHTS assay to identify small molecule agonists of the thyroid stimulating hormone receptor (TSHR) signaling pathway (AID 1224843; calls by dose curve; also: nearly all actives have a fitted effect of over 45% in size). The essentials:
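Agonist-mode screen: TSHR HEK293 cells received test chemicals for half an hour at room temperature, then HTRF cAMP detection reagents for one hour prior to fluorescence measurement. Each chemical ran as a 15-concentration series, triplicated.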

Assay [7] can be described thus: qHTS assay to identify small molecule agonists of the hypoxia (HIF-1) signaling pathway - cell viability counter screen (AID 1224844; calls by dose curve; also: nearly all actives have a fitted effect of over 50% in size). The essentials: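 HRE-bla ME-180; 0.5% dFBS; cpd 17 h, 37C, 5% CO2; CellTiter-Glo lum., 30 min RT, post-FRET read, same wells.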
Assay [8] is described as follows: qHTS assay to identify small molecule agonists of H2AX (AID 1224845; active = well fitted activation curve with a large enough effect in the signal ratio in the repeat runs, not every such curve was filed as active; the % refers to the signal ratio). The method in brief: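 Wild-type CHO-K1 cells, plated overnight, exposed 3hr at 37C to 15 concentrations (0.76% DMSO final). Lysed, then HTRF anti-pH2AX (S139) cryptate and anti-H2AX-d2 antibodies, 24 hr room temperature; 665/620 nm emission read.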
A short description of assay [9]: qHTS RealTime-Glo MT Cell Viability Assay in HepG2 cells - 24 hour (AID 1224867). Also: nearly all actives have a fitted effect of over 50% in size. The essentials: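 Cells + NanoLuc/prosubstrate dispensed (600 cells/well) → 5 h at 37 C/5% CO2 → compounds in DMSO transferred → 40 h incubation at 37 C, luminescence read at 0, 8, 16, 24, 32, 40 h.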
Assay [10] is described as follows: qHTS RealTime-Glo MT Cell Viability Assay in HEK293 cells - 32 hour (AID 1224868). Also: top concentration of the series differs between compounds; nearly all actives have a fitted effect of over 50% in size. The method in brief:
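Tox21 10K qHTS, HEK293, 600 cells/well, RealTime-Glo reagent co-dispensed with cells; 5 h preincubation, compound by pintool, 37 C, luminescence at 0–40 h.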

Assay [11] is described as follows: A CellTox Green Cytotoxicity Assay to monitor cytotoxicity in HEK293 cells - 0 hour (AID 1224869). Also: nearly all actives have a fitted effect of over 50% in size. The essentials: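 Tox21 screen in HEK293: membrane-impermeant cyanine dye fluoresces on binding dead-cell DNA; compound pinned 5 h post-seeding, plates held at 37 C, signal read repeatedly through 40 h.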
A short description of assay [12]: qHTS assay to identify small molecule antagonists of the estrogen related receptor signaling pathway with the pleiotropic PPARgamma coactivator (PGC) from Tox21 10K library (AID 1224841; call rule not given here; also: potency is read from the fitted curve at half-maximal effect). The essentials:
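Test chemicals dissolved in DMSO were applied to pre-incubated (6 h) PGC/ERR cells at 2,000 cells/well for an 18 h, 37 C treatment; reporter luminescence was then read using One-Glo.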

The nature of assay [13]: qHTS assay to identify small molecule agonists of the estrogen related receptor signaling pathway with the pleiotropic PPARgamma coactivator (PGC) from Tox21 10K library (AID 1224842). Also: nearly all actives have a fitted effect of over 15% in size. The method in brief: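 PGC/ERR reporter cell line, 2,000 cells per well, incubated 6 h at 37 C before 23 nL compound in DMSO was added. After 18 h at 37 C, One-Glo luminescence read following 30 min at room temperature.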

A short description of assay [14]: qHTS assay to identify small molecule agonists of the hypoxia (HIF-1) signaling pathway (AID 1224846; active = well fitted activation curve with a large enough effect in the signal ratio in the repeat runs, not every such curve was filed as active; the % refers to the signal ratio). The essentials: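 Reporter induction in HRE-bla ME-180 cells is taken as agonism: cells sit 5 hrs after plating, receive compounds or DMSO only, incubate 17 hrs at 37C under 5% CO2, and are loaded with CCF4-AM for beta-lactamase FRET measurement.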
Assay [15] is described as follows: qHTS assay to identify small molecule antagonists of the estrogen related receptor (ERR) signaling pathway from Tox21 library (AID 1224848). Also: nearly all actives have a fitted effect of over 50% in size. Also: potency is read from the fitted curve at half-maximal effect. The essentials:
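Quantitative high-throughput format: ERR reporter cells (2,000/well) pre-incubated 6 h, treated 18 h at 37 C with compounds in DMSO alongside positive and negative controls, then read by ONE-Glo luminescence.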

Assay [16] in a line: qHTS assay to identify small molecule agonists of the estrogen related receptor (ERR) signaling pathway from Tox21 library (AID 1224849; calls by dose curve; also: nearly all actives have a fitted effect of over 15% in size). Conditions: ERR reporter cell line, ONE-Glo luciferase, 18 h. The essentials: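 Tox21 compounds tested for ERR agonism in an NTP reporter cell line: 18 h treatment at 37 C, then ONE-Glo luminescence.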
Assay [17] deals with Nuclear receptor subfamily 1 group I member 3 (Homo sapiens) (UniProt Q14994). Nature of the assay: qHTS assay to identify small molecule antagonists of the constitutive androstane receptor (CAR) signaling pathway (AID 1224838).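 Also: HepG2 cells stably expressing hCAR with CYP2B6 luciferase reporter stimulated by CITCO; nearly all actives have a fitted effect of over 40% in size.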 The essentials:
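Human hepatoma HepG2 cells expressing hCAR and a CYP2B6 promoter (2.2 kb) luciferase construct; compound titration (15 points) with 50 nM CITCO final, 24 h at 37 C/5% CO2; luminescence via ONE-Glo after 30 min at room temperature.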

The target is the same in assay [18]. Description: qHTS assay to identify small molecule agonists of the constitutive androstane receptor (CAR) signaling pathway (AID 1224839).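 Also: HepG2 cells stably carrying human CAR and a CYP2B6 luciferase reporter; nearly all actives have a fitted effect of over 15% in size.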 The method in brief: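 Using human hepatoma HepG2 cells engineered with hCAR and a CYP2B6-2.2kb reporter, 15-concentration compound series were incubated 24 h alongside PK11195 at 0.75 uM final, with luminescence quantified afterwards.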

A short description of assay [19]: qHTS assay to identify small molecule agonists of H2AX - cell viability counter screen (AID 1224847; calls by dose curve; also: top concentration of the series differs between compounds; nearly all actives have a fitted effect of over 30% in size). The method in brief: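 After overnight plating of 1000 CHO-K1 cells per well, a 15-concentration compound series was applied for 3 hr at 37C. Luminescence from CellTiter-Glo, read following 30 min at room temperature, reflected cell viability.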

SMILES strings stand for the structures. Several values for one entry are separate records, joined by “and”; a condition that tells them apart may be missing. Equal entries are not always repeated. A number with no mark means an inactive call. Records with an inconclusive call do not appear. Activity calls are given as the source filed them. Unless noted, calls follow the shape of the dose curve; as a rule, active = well fitted curve in the direction sought with a large enough effect in the repeat runs; inconclusive = weak or mixed curves; inactive = no such curve, though single readings can be large; an effect the other way counts as inactive or inconclusive.
% is scaled to controls: 0 for no effect and ±100 for the full control effect.

Sequence of Thyrotropin receptor (Homo sapiens) (P16473 whole entry, looked up): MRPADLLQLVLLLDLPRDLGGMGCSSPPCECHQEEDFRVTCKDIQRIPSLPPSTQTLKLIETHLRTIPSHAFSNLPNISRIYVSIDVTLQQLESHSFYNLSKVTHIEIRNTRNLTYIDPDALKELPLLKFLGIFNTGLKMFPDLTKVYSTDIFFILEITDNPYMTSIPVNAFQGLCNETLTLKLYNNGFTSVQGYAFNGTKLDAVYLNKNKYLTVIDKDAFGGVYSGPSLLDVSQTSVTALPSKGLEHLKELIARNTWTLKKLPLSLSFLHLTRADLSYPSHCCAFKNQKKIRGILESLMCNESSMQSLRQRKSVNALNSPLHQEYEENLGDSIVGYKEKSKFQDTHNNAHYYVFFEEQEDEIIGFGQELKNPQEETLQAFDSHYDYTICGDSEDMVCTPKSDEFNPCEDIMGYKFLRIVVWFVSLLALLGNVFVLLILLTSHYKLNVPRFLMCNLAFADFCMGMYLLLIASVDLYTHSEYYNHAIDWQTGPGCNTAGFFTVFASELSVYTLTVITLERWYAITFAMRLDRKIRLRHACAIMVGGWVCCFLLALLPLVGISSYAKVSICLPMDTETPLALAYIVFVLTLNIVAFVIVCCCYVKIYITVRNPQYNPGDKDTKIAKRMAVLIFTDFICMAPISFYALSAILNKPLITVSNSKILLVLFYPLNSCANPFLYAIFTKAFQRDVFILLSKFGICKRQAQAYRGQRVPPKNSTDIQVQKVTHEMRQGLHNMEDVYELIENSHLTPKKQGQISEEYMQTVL
Sequence of Luciferin 4-monooxygenase (Photinus pyralis) (P08659 whole entry, looked up): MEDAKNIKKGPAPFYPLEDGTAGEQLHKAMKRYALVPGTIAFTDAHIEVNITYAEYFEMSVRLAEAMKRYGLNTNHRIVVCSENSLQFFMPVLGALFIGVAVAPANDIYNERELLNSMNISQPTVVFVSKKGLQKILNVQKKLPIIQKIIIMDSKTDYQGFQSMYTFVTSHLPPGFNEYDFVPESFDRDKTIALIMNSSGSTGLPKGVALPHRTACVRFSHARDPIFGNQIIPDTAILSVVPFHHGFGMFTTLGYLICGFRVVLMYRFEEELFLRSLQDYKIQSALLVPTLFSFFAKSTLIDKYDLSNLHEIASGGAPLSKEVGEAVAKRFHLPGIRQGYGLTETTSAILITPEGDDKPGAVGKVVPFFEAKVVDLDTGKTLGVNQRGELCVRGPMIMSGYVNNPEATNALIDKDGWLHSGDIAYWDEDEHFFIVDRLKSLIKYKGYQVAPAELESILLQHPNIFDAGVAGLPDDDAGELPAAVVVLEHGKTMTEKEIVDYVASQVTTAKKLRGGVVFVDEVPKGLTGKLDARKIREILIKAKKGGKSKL
Sequence of Nuclear receptor subfamily 1 group I member 3 (Homo sapiens) (Q14994 whole entry, looked up): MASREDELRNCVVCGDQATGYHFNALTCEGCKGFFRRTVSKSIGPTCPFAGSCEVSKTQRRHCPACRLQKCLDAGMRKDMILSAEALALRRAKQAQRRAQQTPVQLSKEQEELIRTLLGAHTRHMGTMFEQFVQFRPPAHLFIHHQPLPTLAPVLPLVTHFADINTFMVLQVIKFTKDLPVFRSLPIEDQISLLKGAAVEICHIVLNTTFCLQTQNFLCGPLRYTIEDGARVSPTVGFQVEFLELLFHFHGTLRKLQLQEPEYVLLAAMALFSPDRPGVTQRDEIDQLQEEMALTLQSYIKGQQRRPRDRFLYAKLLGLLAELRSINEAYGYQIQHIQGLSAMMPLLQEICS

`OCC#CCO`: the Potency result in assay [1], in [2], in assay [3], in [4], in [5] and in [6] was “inactive” throughout. The Potency result in assay [7], in assay [8], in [9], in [10] and in assay [11] was “inactive” each time.

Consider `OC[C@@H](O)[C@@H](O)[C@H](O)[C@@H](O)CO`, for which the Potency result in [1], in [2], in assay [3], in [4], in assay [5] and in assay [12] was “inactive” throughout. Moreover, the Potency entry in [13], in assay [6], in [7], in [8], in [15] and in [9] was “inactive” throughout. Besides, the Potency entry in assay [10] and in [11] was “inactive” throughout. In assay [14], the outcome was inactive. The activity change, positive = activation in [16] (at 92.4 µM (top of the series)) is 3.67% and 4.92%.

For `CCc1ccc(O)cc1`, the Potency entry in assay [1], in [2], in assay [3], in [17], in [18] and in assay [5] was “inactive” in each case. In addition, the Potency entry in [12], in assay [13], in assay [6], in assay [7], in [8] and in [19] was “inactive” each time. The Potency entry in assay [15], in assay [9] and in assay [10] was “inactive” throughout. In addition, the compound was classed as inactive in assay [14]. Moreover, the activity change, positive = activation in [16] (at 92.4 µM (top of the series)) was 0.519% and 6.7%.

`C=C1C2CCC(C2)C1(C)C` (centres undefined): the Potency entry in assay [1], in assay [2], in assay [3], in assay [17], in [18] and in [5] was “inactive” each time. For the same compound, the Potency entry in assay [12], in assay [13], in assay [6], in assay [7], in assay [8] and in assay [19] was “inactive” in each case. Besides, the Potency entry in assay [15], in assay [9], in assay [10] and in assay [11] was “inactive” throughout. Besides, the activity change, positive = activation in [16] (at 92.4 µM (top of the series)) was 0.557% and 4.73%.

Take `Oc1c(Cl)cc(Cl)c(Cl)c1Cl`: the Potency result in assay [1], in assay [2], in [3], in [4], in assay [5] and in assay [13] was “inactive” in each case. Besides, the Potency entry in [6], in assay [7], in assay [9] and in [11] was “inactive” each time. The Potency was 59.8 µM (active) and 54.5 µM (active) in assay [12]; 53.3 µM (active) and 48.6 µM (active) in [15]. In addition, in assay [14], the outcome was inactive. Moreover, in assay [16] (at 92.4 µM (top of the series)), the activity change, positive = activation is -46.5% and -37.8%.

For `O=C1O[C@H](CO)[C@@H](O)[C@H](O)[C@H]1O`, the Potency result in assay [1], in [2], in assay [3], in assay [17], in assay [18] and in [5] was “inactive” each time. The Potency entry in assay [12], in assay [13], in [6], in assay [7], in assay [8] and in assay [19] was “inactive” throughout. For the same compound, the Potency result in assay [15], in [9] and in assay [10] was “inactive” each time. Moreover, the activity change, positive = activation in assay [16] (at 42.5 µM (top of the series)) was 3.62%; in [16] (at 92.4 µM (top of the series)) it was -0.676%.

In the case of `O=[N+]([O-])C(CO)(CO)CO`, the Potency result in [1], in assay [2], in assay [3], in assay [4], in assay [5] and in [12] was “inactive” each time. Besides, the Potency entry in assay [13], in [6], in assay [7], in [8], in assay [19] and in assay [15] was “inactive” throughout. The Potency entry in [9], in assay [10] and in [11] was “inactive” each time. Moreover, the outcome in [14] was inactive. In addition, in assay [16] (at 92.4 µM (top of the series)), the activity change, positive = activation was 10.1% and 10.2%.
